According to PubChem BioAssay AID1347426 (Functional Genomics Laboratory (NCATS/FGL), 2020):
The whole screen tested about 31,000 sequences, of which about 1,400 (4.5%) were called active.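 Rule for the calls: active = median seed-adjusted z-score above 1 or below -1; inactive = the rest.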 Only a selection was taken, and actives are over-represented in it overall.

assay: Novel Modifiers of Survival Motor Neuron (SMN) Protein: Gene Identification via Genome-wide siRNA Screen; settings: HEK293T SMN2-luciferase reporter, siRNA knockdown, 72 h; actives lie on both sides;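 note: luminescence tracks full-length SMN protein made from the SMN2 reporter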
Summary of the method: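 HEK293T cells stably expressing an SMN2 splicing/cDNA-luciferase reporter were reverse-transfected with a druggable-genome siRNA library and read by luminescence at 72 hours; hits defined by MAD score above 1.0 or below -1.0.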

Question: With CCUCUAACGUACCAUCUAATT against OLAH as the sequence, how does the median seed-adjusted z-score read?
Answer: -0.44 (inactive)

Question: For GUUUCGGACCUAUCUCUGATT against RBM3, which median seed-adjusted z-score is on record?
Answer: 0.0539 (inactive)

Question: Which median seed-adjusted z-score does the source give for GAUCUGUGGUUGCAAACGATT against TRMT1 here?
Answer: -0.224 (inactive)

Question: With GGGUUAAUGUUGAGGAAUUTT against NME7 as the sequence, how does the median seed-adjusted z-score read?
Answer: -0.331 (inactive)

Question: For UCAUCUACCUGAUGCGUAUTT against TAF6, which median seed-adjusted z-score is on record?
Answer: -1.36 (active)

Question: Which median seed-adjusted z-score does the source give for GGAUAUCAACUUAUUAGAUTT against XPO1 here?
Answer: 1.12 (active)

Question: Which median seed-adjusted z-score does the source give for AACGCACUCUUCUACGUCATT against NTSR1 here?
Answer: -1.1 (active)

Question: For CAAUCCUCAUGCUAAACCATT against SGK1, which median seed-adjusted z-score is on record?
Answer: -0.659 (inactive)

Question: With CAAUCUACCUAAUCAAGCUTT against ROD1 as the sequence, how does the median seed-adjusted z-score read?
Answer: 0.42 (inactive)

Question: For CUCCUGCAGUUGAAGGUGATT against FKBP8, which median seed-adjusted z-score is on record?
Answer: -0.304 (inactive)

Question: Which median seed-adjusted z-score does the source give for GGUCUGUUCUUCUUACAGATT against PRKCB1 here?
Answer: 0.0463 (inactive)

Question: With GGGACAUUUCCAAAUGGAATT against ARL6IP5 as the sequence, how does the median seed-adjusted z-score read?
Answer: -0.202 (inactive)

Question: For GGAGCUUCAGGUUGUCCGATT against RPUSD3, which median seed-adjusted z-score is on record?
Answer: 0.303 (inactive)

Question: For GGAUCCUUCUAUACGCAUATT against SLC4A7, which median seed-adjusted z-score is on record?
Answer: 0 (inactive)

Question: With GAACAUAUGUGAUGACCGUTT against CDH2 as the sequence, how does the median seed-adjusted z-score read?
Answer: -0.235 (inactive)

Question: With GGGAGAUUCUCCAACUAAATT against SR140 as the sequence, how does the median seed-adjusted z-score read?
Answer: 1.16 (active)

Question: For GUCCUGUCUUGAUUAAAUUTT against CHST7, which median seed-adjusted z-score is on record?
Answer: 0 (inactive)

Question: Which median seed-adjusted z-score does the source give for CUUUUGAACAGAUCGAUGATT against EXO1 here?
Answer: 0.547 (inactive)

Question: With GCCAGAGUCCUGAUGCACATT against GPR31 as the sequence, how does the median seed-adjusted z-score read?
Answer: -0.0381 (inactive)

Question: For GAUGUAUUGUUACUACCAATT against SCNN1G, which median seed-adjusted z-score is on record?
Answer: -0.616 (inactive)

Question: With CAAAAGACCUGUAAUAAGATT against MAGT1 as the sequence, how does the median seed-adjusted z-score read?
Answer: -0.0855 (inactive)

Question: With GCUACGGCGUGGACAAGAATT against RELB as the sequence, how does the median seed-adjusted z-score read?
Answer: 1.16 (active)

Question: For CACUAGCAGUUGCAAGUAATT against RAB3GAP2, which median seed-adjusted z-score is on record?
Answer: 0.0583 (inactive)

Question: With UCUCUACAACAAAAUUUAATT against POLR2L as the sequence, how does the median seed-adjusted z-score read?
Answer: -1.19 (active)

Question: Which median seed-adjusted z-score does the source give for GCCCUACAUGGUAAAUUCATT against GTDC1 here?
Answer: 0.2 (inactive)

Question: With CUAUUUUACCUUUACAAGATT against ALDH1A2 as the sequence, how does the median seed-adjusted z-score read?
Answer: 0.564 (inactive)

Question: With GAGUUAUGCAAGACAGUAUTT against MYSM1 as the sequence, how does the median seed-adjusted z-score read?
Answer: -0.116 (inactive)

Question: Which median seed-adjusted z-score does the source give for GCCUCCUACUACUUCCGUUTT against SLC6A8 here?
Answer: -0.0673 (inactive)

Question: Which median seed-adjusted z-score does the source give for AGCUCACACUAUGCAUUGATT against KRTAP2-2 here?
Answer: -0.212 (inactive)

Question: Which median seed-adjusted z-score does the source give for GCUGGUUACUUAUCACCAATT against TPH1 here?
Answer: -0.055 (inactive)

Question: Which median seed-adjusted z-score does the source give for GAAAGACUCUUACCAUUUUTT against SSBP4 here?
Answer: 0.254 (inactive)

Question: With GGAGGUGACCUUCCAGGAATT against RAB17 as the sequence, how does the median seed-adjusted z-score read?
Answer: 0.473 (inactive)

Question: Which median seed-adjusted z-score does the source give for GAACAAUGAGUAUAUCCUATT against PPP2R5B here?
Answer: 0.237 (inactive)

Question: Which median seed-adjusted z-score does the source give for GAAUCAACAAGAUUGGGAATT against CBS here?
Answer: -0.0696 (inactive)

Question: For CAGCGUAUUUGAGAAUUUATT against ATRX, which median seed-adjusted z-score is on record?
Answer: -0.158 (inactive)

Question: For GCCCUGAUUUGUGCAAUGATT against PPP1R16B, which median seed-adjusted z-score is on record?
Answer: -0.892 (inactive)

Question: Which median seed-adjusted z-score does the source give for AAACAACUCGAUUUCGAAATT against PCDHB13 here?
Answer: -0.293 (inactive)

Question: For GGACUAUUACAAAUCAAGATT against FLT3, which median seed-adjusted z-score is on record?
Answer: 0.418 (inactive)

Question: Which median seed-adjusted z-score does the source give for GCAAGGCUUUUGACGUAGATT against MAP3K6 here?
Answer: 0 (inactive)

Question: Which median seed-adjusted z-score does the source give for CUAAAGAGGUCAACAUUGATT against RGS16 here?
Answer: 0 (inactive)

Question: For CGAUGACUCAGAAAAGCGATT against ARHGEF10, which median seed-adjusted z-score is on record?
Answer: 0.22 (inactive)

Question: Which median seed-adjusted z-score does the source give for AGAUGGAAGCGAAAACUGATT against NFATC1 here?
Answer: 0.00712 (inactive)

Question: Which median seed-adjusted z-score does the source give for AGCUCAACCAUAACGUGAATT against DIRAS2 here?
Answer: -1.25 (active)

Question: Which median seed-adjusted z-score does the source give for GCAUUGGGAUGUACUUGUATT against LRP12 here?
Answer: 0.416 (inactive)

Question: For GGGCAUGGGUUUUAAUCGATT against PYGO1, which median seed-adjusted z-score is on record?
Answer: -1.23 (active)

Question: With GCAGUAUAUUACAAACAAATT against NAT2 as the sequence, how does the median seed-adjusted z-score read?
Answer: -0.0495 (inactive)

Question: Which median seed-adjusted z-score does the source give for CUACCAGGCUUAAUAGGAATT against GFM2 here?
Answer: 0.26 (inactive)

Question: With ACACGGCAUUAAAAAGCUATT against JRK as the sequence, how does the median seed-adjusted z-score read?
Answer: -0.624 (inactive)

Question: With GCCUUAAAAAGCACCAAAATT against ZNF16 as the sequence, how does the median seed-adjusted z-score read?
Answer: 0 (inactive)

Question: For CACUAAUGGAUAUUGCCUATT against BMI1, which median seed-adjusted z-score is on record?
Answer: 0 (inactive)

Question: With GAAUUGGAGAGGCAACAAATT against LMO7 as the sequence, how does the median seed-adjusted z-score read?
Answer: 0.417 (inactive)

Question: With AGAACAACCUGGACUAUAUTT against PPP5C as the sequence, how does the median seed-adjusted z-score read?
Answer: 0.473 (inactive)

Question: For AGCAGGAUAUGAUCCGGAATT against SEC14L4, which median seed-adjusted z-score is on record?
Answer: -0.714 (inactive)

Question: With GGUGGAUGGUAAUAAGGAATT against CTPS2 as the sequence, how does the median seed-adjusted z-score read?
Answer: 1.08 (active)
